From PubChem BioAssay AID1851 (National Center for Advancing Translational Sciences (NCATS), 2009)
“And” between values parts separate entries of the source, which are not always exact repeats. Equal values may be shown once. In all, about 16,000 compounds went through this assay and about 5,700 (36%) were called active. Not shown: some 24% with an inconclusive outcome. Some of the results follow. Values without a mark were called inactive. Calls come from the whole dose curve; as a rule, active = well fitted curve in the direction sought with a large enough effect; inconclusive = small, poorly fitted or top-dose-only effect, or effect the other way; inactive = no such curve, though single readings can be large or run the other way.

The compounds below were run against Cytochrome P450 1A2 (Homo sapiens) (UniProt P05177) (assay: Cytochrome panel assay with activity outcomes). Details: recombinant CYP, pro-luciferin dealkylation, luminescence, p450-cyp1a2; series mostly up to 57.1 µM.
Chain of Cytochrome P450 1A2 (Homo sapiens) (P05177 whole entry, looked up): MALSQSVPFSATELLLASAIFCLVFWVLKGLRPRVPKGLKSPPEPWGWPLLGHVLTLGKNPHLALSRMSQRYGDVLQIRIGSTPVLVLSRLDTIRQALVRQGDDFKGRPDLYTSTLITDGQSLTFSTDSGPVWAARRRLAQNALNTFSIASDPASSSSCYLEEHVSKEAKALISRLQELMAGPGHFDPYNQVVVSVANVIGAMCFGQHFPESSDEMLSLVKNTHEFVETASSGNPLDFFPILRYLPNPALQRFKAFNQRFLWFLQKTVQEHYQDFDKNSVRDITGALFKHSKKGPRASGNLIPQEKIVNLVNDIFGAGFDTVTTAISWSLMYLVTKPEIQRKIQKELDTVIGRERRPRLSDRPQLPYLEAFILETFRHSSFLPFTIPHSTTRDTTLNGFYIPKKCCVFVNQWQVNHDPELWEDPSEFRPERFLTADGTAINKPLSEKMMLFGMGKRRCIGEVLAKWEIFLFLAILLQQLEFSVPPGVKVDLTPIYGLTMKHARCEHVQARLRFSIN
% is set by controls: 0 for no effect and ±100 for the full control effect.

| Compound | AC50 | activity, negative = inhibition |
| --- | --- | --- |
| O=C(C[C@H](c1ccccc1)c1c(O)c2ccccc2oc1=O)c1ccccc1 |  | -12.6% [at 2.29 µM] |
| CN(C)c1ccc(NC(=O)CN2C(=O)CN=C(c3ccccc3)c3ccccc32)cc1 | 10 µM (active) |  |
| O=C1OC(=O)[C@@H]2[C@@H]1[C@@H]1CC[C@H]2O1 | inactive |  |
| NC(=O)CN1C[C@@H](O)CC1=O | inactive |  |
| CCCCCCCCCOc1ccc2[nH]cc(CCN)c2c1 | 0.0398 µM (active) |  |
| C=CCN1CCC2(C)c3cc(O)ccc3C[C@H]1[C@H]2C | inactive |  |
| NC(=O)CN1CCCC1=O | inactive |  |
| CN1CCN(c2ncc3ncc(=O)n(C)c3n2)CC1 | 12.6 µM (active) |  |
| CC(C)(O/N=C(\C(=O)N[C@@H]1C(=O)N2C(C(=O)[O-])=C(C[n+]3ccccc3)CS[C@@H]12)c1csc(N)n1)C(=O)O | inactive |  |
| CC(C)CN1CC2(CCN(C(=O)c3ccncc3)CC2)C1 | inactive |  |
| C1CCc2nnnn2CC1 | inactive |  |
| Ic1cncc(OC[C@@H]2CCN2)c1 | 0.398 µM (active) |  |
| CCN(CC)CCn1ncc2c(N)ncnc21 |  | -6.04% [at 11.4 µM] |
| C[N+](C)(C)CC#CCN1CCCC1=O | inactive |  |
| C[N+](C)(C)CCCCCCCCCC[N+](C)(C)C | inactive |  |
| C[C@H](N)[C@@H](O)c1ccccc1 | inactive |  |
| NC[C@H](CS(=O)(=O)O)c1ccc(Cl)cc1 | inactive |  |
| C[C@@]12CC[C@H](O)C[C@@H]1CC[C@H]1[C@@H]2C[C@@H](O)[C@]2(C)[C@@H](C3=CC(=O)OC3)CC[C@]12O | inactive |  |
| C=CCN1C(=O)c2ccccc2Sc2ccc(C(=O)N3CCC4(CC3)OCCO4)cc21 | inactive |  |
| CN1CC[C@@]2(CCCN(C(=O)c3csnn3)C2)C1 | inactive |  |
| CCOCCN1CCC(OC(C)=O)C(C)C1 (centres undefined) | inactive |  |
| O=c1c2ccccc2nc(N2CCCC2)n1-c1ccc(Cl)cc1 | 5.01 µM (active) |  |
| CC(C)(C)c1o[nH]c(=O)c1C[C@H](N)C(=O)O | inactive |  |
| CN1CC[C@@]23c4ccccc4N[C@H]1[C@]21CCN(C)[C@@H]3Nc2ccccc21 | inactive |  |

| Compound | AC50 | activity, negative = inhibition |
| --- | --- | --- |
| CC[C@H](C(=O)[C@H](C)[C@H](O)[C@H](C)CCc1ccc(C)c(O)c1C(=O)O)[C@H]1O[C@](CC)([C@@H]2CC[C@@](O)(CC)[C@H](C)O2)C[C@H]1C | inactive |  |
| CCCCC1(CCCC)C(=O)NC(=Nc2cccc(C)c2)NC1=O | inactive |  |
| CN1Cc2c(ccc3c2OCO3)[C@@H]2[C@@H](O)Cc3cc4c(cc3[C@@H]21)OCO4 | 2.51 µM (active) |  |
| CC(=O)OC1N=C(c2ccccc2)c2cc(Br)ccc2N(C)C1=O (centres undefined) | inactive |  |
| C/C(=N\OC(=O)NC(C)C)c1sc(-c2ccc(Cl)cc2)nc1C | 1.12 µM (active) |  |
| Cc1c2cc[n+](CCN3CCCCC3)cc2c(C)c2c1[nH]c1ccc(O)cc12 | 2.51 µM (active) |  |
| CCC1(C)CC(=O)NC(=O)C1 |  | -2.91% [at 25.6 µM] |
| c1ccc(CN2CC[C@@]3(CCCNC3)C2)cc1 | inactive |  |
| C[C@]1(C(=O)O)[C@@H]2CC[C@@H](O2)[C@@]1(C)C(=O)O | inactive |  |
| CC(C)CN1CCC2(CC1)CCN(C(=O)Oc1ccccc1)CC2 | inactive |  |
| COc1cc(C[C@H](C)N)c(OC)cc1I | 6.31 µM (active) and 12.6 µM (active) |  |
| O=C1c2cc([N+](=O)[O-])ccc2-c2ccc3c4ccc5c6c(ccc(c7ccc1c2c73)c64)C(=O)c1cc([N+](=O)[O-])ccc1-5 | 0.794 µM (active) |  |
| CC(=O)[C@@H]1CC[C@@H]2[C@@H]3CCC4=CC(=O)CC[C@@]4(C)[C@H]3CC[C@]21C | inactive |  |
| CCCN(CCC)[C@@H]1CCc2cccc(O)c2C1 | inactive |  |
| C[C@H]1C(=O)O[C@@H]2CCN3CC=C(COC(=O)[C@@](C)(O)[C@@]1(C)O)[C@H]23 | inactive |  |
| C[C@H](Br)C(=O)c1ccc2cc(Br)c3ccccc3c2c1 | 0.158 µM (active) |  |
| CN(C)C(=O)Oc1cccc([N+](C)(C)C)c1 | inactive |  |
| C[C@H]1CC[C@@]2(NC1)O[C@@H]1C[C@H]3[C@@H]4CC[C@@H]5C[C@@H](O)CC[C@@]5(C)[C@@H]4CC[C@]3(C)[C@@H]1[C@@H]2C | inactive |  |
| NC(=O)c1ccc(C(=O)Nc2ccc([As](=O)(O)O)cc2)cc1 |  | -13.8% [at 2.29 µM] |
| CC(C)[N+](C)(CCC(C(N)=O)(c1ccccc1)c1ccccc1)C(C)C | inactive |  |
| CN(C)CCOC(=O)COc1ccc(Cl)cc1 | 10 µM (active) |  |
| Clc1ccccc1-c1cncnc1NCCc1cnc[nH]1 | 1.58 µM (active) |  |
| CCOc1ccc(C2C(C#N)=C(N)Oc3c2c(=O)oc2ccccc32)cc1 (centres undefined) | 5.01 µM (active) |  |
| COc1ccc(Cl)cc1NC(=O)NCCCl | 2.82 µM (active) |  |

| Compound | AC50 | activity, negative = inhibition |
| --- | --- | --- |
| CCN1CCN(c2ccc(NC(=O)C(C)C)cc2Cl)CC1 | inactive |  |
| C[N+](C)(C)CCCCCC[N+](C)(C)C | inactive |  |
| COc1ccc(C[C@H]2NC[C@H](O)[C@@H]2OC(C)=O)cc1 | inactive |  |
| C[N+]1(C)[C@@H]2CC(OC(=O)[C@@H](CO)c3ccccc3)C[C@@H]1[C@H]1O[C@H]12 (some centres undefined) |  | -22.8% [at 11.4 µM] |
| CCCCCC[C@H]1C(=O)O[C@H](C)[C@H](NC(=O)c2cccc(NC=O)c2O)C(=O)O[C@@H](C)[C@H]1OC(=O)CC(C)C | inactive |  |
| CC(=O)NBr | inactive |  |
| N#Cc1ccc(CN2CCCC3(CCN(C(=O)Oc4ccccc4)CC3)C2)cc1 | inactive |  |
| CCCCc1ccc(-c2nc(NC(=O)C3C4CCC(O4)C3C(=O)O)sc2C)cc1 (centres undefined) | 15.8 µM (active) |  |
| O=C(O)C[C@H]1NCc2cc3ccccc3nc21 |  | -4.93% [at 2.29 µM] |
| CN1CCN(c2ccc([N+](=O)[O-])c(N/N=C3\CN4CCC3CC4)c2)CC1 | inactive |  |
| C[C@H](NC(C)(C)C)C(=O)c1cccc(Cl)c1 | inactive |  |
| c1ccc(CN2CCN(Cc3ccc4c(c3)OCCO4)CC2)cc1 | inactive |  |
| CC(C)[C@@]1(NC(=O)[C@@H]2C[C@H]3c4cccc5[nH]cc(c45)C[C@@H]3N(C)C2)O[C@]2(O)[C@H]3CCCN3C(=O)[C@H](Cc3ccccc3)N2C1=O | inactive |  |
| N/C(=N\N=C/c1ccc(-c2ccc(O)c(C(=O)O)c2)o1)N[N+](=O)[O-] | inactive |  |
| Cc1o[nH]c(=O)c1C[C@@H](N)C(=O)O | inactive |  |
| NCC[C@H](O)C(=O)N[C@H]1C[C@@H](N)[C@@H](O[C@H]2O[C@@H](CN)[C@@H](O)[C@@H](O)[C@@H]2N)[C@@H](O[C@H]2O[C@@H](CO)[C@@H](O)[C@@H]2O)[C@@H]1O | inactive |  |
| CCOC(=O)N(c1ccccc1)P1(=S)OCCO1 | 20 µM (active) |  |
| CN1CCC2(CC1)CCN(C(=O)Oc1ccccc1)CC2 | inactive |  |
| CC(O)(CS(=O)(=O)c1cccc(C(F)(F)F)c1)C(=O)Nc1ccc(C(F)(F)F)cc1 (centres undefined) | inactive |  |
| C=C[C@H]1CN2CC[C@@H]1C[C@H]2[C@@H](O)c1ccnc2ccccc12 | inactive |  |
| CC(=O)OCC1=C(C(=O)O)N2C(=O)[C@@H](N)[C@@H]2SC1 | inactive |  |
| Cc1cc(C)cc(NC(=S)NC2CC3CCC(C2)N3Cc2ccco2)c1 (centres undefined) | inactive |  |
| NP(N)(=O)NC(=O)c1ccc(F)cc1 | inactive |  |
| Cc1ccccc1OCCN=Cc1c(O)n(C)c(=O)n(C)c1=O | 12.6 µM (active) |  |

| Compound | AC50 | activity, negative = inhibition |
| --- | --- | --- |
| C[C@@H]1O[C@H](C[N+](C)(C)C)CS1 | inactive |  |
| COc1cc([C@@H](O)CN)ccc1O | inactive |  |
| Cc1nnc2ccc(-c3cccc(C(F)(F)F)c3)nn12 | 0.0794 µM (active) |  |
| CS(=O)(=O)N1CCCC(C(=O)N2CCC3(CC2)OCCO3)C1 (centres undefined) | inactive |  |
| C[C@H]1CC[C@@]2(NC1)O[C@@H]1C[C@H]3[C@@H]4CC=C5C[C@@H](O)CC[C@]5(C)[C@@H]4CC[C@]3(C)[C@@H]1[C@@H]2C |  | -7.71% [at 25.6 µM] |
| C[C@@]12CC[C@H](O)C[C@@H]1CC[C@@H]1[C@@H]2CC[C@@]2(C)[C@@H](C3=CC(=O)OC3)[C@H](O)C[C@]12O |  | -18.3% [at 11.4 µM] |
| CC(=O)OCC(=O)[C@@H]1CC[C@H]2[C@H]3CC[C@H]4C[C@@H](O)CC[C@]4(C)[C@@H]3C(=O)C[C@@]12C | inactive |  |
| COc1ccc2c(c1OC)C(=O)O[C@H]2[C@H]1c2cc3c(cc2CCN1C)OCO3 |  | -13.2% [at 25.6 µM] |
| CCCn1c(=O)c2[nH]c(C3CCCC3)nc2n(CCCOC(=O)c2ccc(S(=O)(=O)F)cc2)c1=O | inactive |  |
| OCc1cnc[nH]1 | inactive |  |
| CC(O)(CS(=O)(=O)c1cccc(C(F)(F)F)c1)C(=O)Nc1cccc(C(F)(F)F)c1 (centres undefined) | inactive |  |
| CCCCCCCC/C=C\CCCCCCCC(N)=O | 6.31 µM (active) |  |
| CC[N@+]1(C)CCC[C@@H](OC(=O)C(O)(c2ccccc2)c2ccccc2)C1 |  | 2.32% [at 25.6 µM] |
| CN1CCN(c2cc(N3CCCC3)c([N+](=O)[O-])cc2F)CC1 | 0.355 µM (active) |  |
| CCCN1CCC[C@@H]2Cc3nc(N)ncc3C[C@H]21 | inactive |  |
| CCCN1CCC[C@H](c2cccc(O)c2)C1 | inactive |  |
| CCN1C[C@@]2(COC)CC[C@H](O)[C@@]34[C@@H]2C[C@@H]([C@@H]13)[C@]1(O)C[C@@H](OC)C2C[C@H]4[C@H]1[C@H]2OC(C)=O | inactive |  |
| CC(C)NP(=O)(NC(C)C)OP(=O)(NC(C)C)NC(C)C | inactive |  |
| O=C(Oc1ccccc1)N1CCC2(CCN(Cc3ccccc3)CC2)CC1 | inactive |  |
| N[C@@H]1C=CC=C(C(=O)O)C1 | inactive |  |
| C=CCn1c(O)c(C(C)=NCCCN2CCOCC2)c(=O)[nH]c1=O | inactive |  |
| CS(=O)(=O)Nc1ccc(Cc2noc(-c3ccc4[nH]cc(CCN)c4c3)n2)cc1 | 0.0316 µM (active) |  |
